A selection: hits, their analogues and other compounds. The true share with any hit is near 3.8%.
aDG glyco act: alpha-DG glycosylation activation. Pro5-aDG cells, alpha-DG glycosylation AlphaScreen (IIH6); 0% Pro5, 100% B10-LARGE cell signal. hit rate 0.22% among 360,000. activation, % at 10 µM;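 active = activation of at least 8% versus controls, or a plate z-score of at least 8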;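 note: Pro5 are CHO cells carrying HIG-tagged alpha-DG that lacks glycosylation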
Yeast superoxide: caloric restriction mimetics inhibiting age-related superoxide in yeast | S. cerevisiae aged cells, superoxide DHE fluorescence; stronger effect = lower value | superoxide response (% of plate mean), % at 10 µM | hit rate 0.18% among 330,000;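 active = superoxide response under a set limit, about three screen SD below normal, cut at about 65% in these data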;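 note: yeast aged for seven days with compound at 30 °C before DHE staining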
MPTP block: inhibitors of mitochondrial permeability transition pore. AID 602449. hit rate 1.4% among 360,000. isolated mouse mitochondria, Ca2+ swelling absorbance, 30 min. inhibition, % at 10 µM;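 active = inhibition of 50% or more, scaled per plate between neutral and stimulator controls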
H9c2 protect: myocardial damage modulation in H9c2 cells; H9c2 cardiomyocytes, H2O2 injury protection, ATPLite, 2 h; protection from H2O2 cell death, % at 20 µM; hit rate 0.63% among 360,000; AID 588492;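 active = compounds giving at least 50% protection of heart cells from peroxide-induced death in the single-dose screen, raw or plate-pattern-corrected value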
FAS-TE inh: FAS thioesterase (human) inhibition. P49327. recombinant FAS-TE, OMFH fluorogenic substrate, fluorescence endpoint. inhibition, % at 15 µM. hit rate 0.67% among 360,000;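 active = compounds whose normalised, plate-corrected inhibition of enzyme fluorescence in the single-dose primary screen is 50% or more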
Mot1-301 SUMO: SUMOylation pathway inhibition by Mot1-301 growth rescue; S. cerevisiae Mot1-301 growth rescue, ATP luminescence, 38.5C; percent above DMSO median, 100 means doubled; growth rescue, % at 18.8 µM; hit rate 1% among 320,000; AID 2716;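 active = every valid replicate shows activation above 250% relative to neutral control wells; inactive = the rest, any valid replicate at or below 250%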
FAS-TE inh conf: FAS thioesterase (human) inhibition, confirmation. recombinant FAS-TE, OMFH fluorogenic substrate, fluorescence. hit rate 45% among 2,300. AID 624325. inhibition, % at 15 µM. shares compounds with FAS-TE inh;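 active = compounds inhibiting the enzyme by at least 50% at 15 µM in any one of the replicates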
A number is an active result; 0 = inactive; - = no result shown.

SMILES	aDG glyco act	Yeast superoxide	MPTP block	H9c2 protect	FAS-TE inh	Mot1-301 SUMO	FAS-TE inh conf
O=C(NCCC(=O)N(CCc1ccccc1)Cc1ccccc1)c1ccc([N+](=O)[O-])cc1	0	0	0	0	61.2	0	42.1
CCOC(=O)c1c(NC(=O)C2C3C=CC(C3)C2C(=O)O)sc2c1CCC(CC)C2 (stereo not given)	0	0	0	0	0	0	-
Cc1cc(/C=C(\C#N)C(=O)Nc2ccc(Cl)cc2)c(C)n1-c1ccc(N2CCOCC2)c([N+](=O)[O-])c1	0	0	0	0	78.9	0	0
Cc1ccc(NC(=O)/C(C#N)=C/c2cc(C)n(-c3ccc(N4CCOCC4)c([N+](=O)[O-])c3)c2C)c(C)c1	0	0	0	0	0	0	-
COc1ccc2nc3n(c(=O)c2c1)-c1cc2ccccc2cc1C(=O)NC3Cc1ccccc1 (stereo not given)	0	-	0	0	78	-	0
O=C1[C@H]2[C@@H](c3ccc(C(F)(F)F)cc3)N[C@]3(CCCN(Cc4ccc(C(F)(F)F)cc4)C3=O)[C@H]2C(=O)N1Cc1ccccc1	0	-	0	0	55.2	-	0
NC(CO)c1csc(NC(=O)Nc2cccc(Cl)c2)n1 (stereo not given)	0	-	0	0	0	-	-
COc1ccccc1N1CN(S(=O)(=O)c2ccc(C)cc2)c2nc3ccccc3nc21	0	0	0	0	57.4	0	0
Cc1nc(/N=C(\N)NC(=O)N2c3ccccc3Sc3ccccc32)nc2ccccc12	0	0	0	0	68	0	0
CN(C)CCCOC(=O)c1ccccc1	0	0	0	0	0	0	-
Cc1ccc(S(=O)(=O)N(C(=O)c2ccco2)c2cc3sc(=O)oc3c3ccccc23)cc1	6.6	0	0	0	53.1	0	0
Cc1ccc(S(=O)(=O)NCc2ccc(C(=O)N3CCN(Cc4ccccc4)CC3)cc2)cc1	0	0	0	0	0	0	-
CCCCc1c(-c2cccc(OC)c2)ncn1CCc1ccccc1OC	0	-	0	-	0	-	-
CC[C@@]12C(=O)N(c3cccc(Br)c3)C(=O)N1[C@H](c1ccc(OC)cc1)[C@@H]1C(=O)N(C(C)(C)C)C(=O)[C@@H]12	0	0	0	0	0	0	-
NC(=O)[C@H]1CC2(CC(c3cccc(NC(=O)CC(c4ccccc4)c4ccccc4)c3)=NO2)CN1C(=O)c1ccccc1C(=O)c1ccccc1 (stereo not given in full)	0	0	0	0	75	0	0
COc1cccc(N(C(=O)CCl)C(C(=O)NCCc2ccccc2)c2cccs2)c1 (stereo not given)	0	0	0	0	0	0	-
CC1CCC2(CC1)NC(=O)N(NC(=O)C1CCN(C(=O)c3ccc(Cl)cc3)CC1)C2=O (stereo not given)	0	-	0	0	0	-	-
CCN(CC)CCNC(=O)c1c(O)c2c([nH]c1=O)CCCC2	0	0	0	0	0	0	-
CCN(CC)c1cc2nonc2c2nonc12	0	0	0	0	51	0	45
O=C(CN1CCN(S(=O)(=O)c2ccccc2)CC1)Nc1ccc(Cl)c([N+](=O)[O-])c1	0	0	0	0	78	0	0
CCOC(=O)N=Nc1c2ccccc2c2nc3no[nH]c3nc12	0	-	0	0	87.1	-	42.7
Cc1cccc(NC(=S)N(C)C2CCCCC2)c1	0	0	0	0	0	0	-
CC(=O)c1cccc(-c2ccnc3c2CC(C(=O)Nc2ccc(C(C)C)cc2)O3)c1 (stereo not given)	0	-	0	0	54.7	-	59.5
O=C(CCNC(=O)c1ccc([N+](=O)[O-])cc1)NC1CCCCCC1	0	0	0	0	63.4	0	69.8
Cc1c(Cl)c([N+](=O)[O-])nn1CCCC(=O)N(Cc1ccccc1)Cc1ccccc1	0	0	0	0	63.2	0	61.2
SMILES	aDG glyco act	Yeast superoxide	MPTP block	H9c2 protect	FAS-TE inh	Mot1-301 SUMO	FAS-TE inh conf
CCCCCCCCN1CC(Cc2cc3ccccc3c3ccccc23)N(c2ccccc2)c2ccccc2C1=O (stereo not given)	0	-	0	-	-	-	-
COc1ccc([N+](=O)[O-])cc1NC(=O)CCC(=O)c1cccs1	0	0	0	0	65	0	48
COc1ccc([N+](=O)[O-])cc1NC(=O)CCCOc1ccccc1	0	0	0	0	68	0	71
COc1ccc([N+](=O)[O-])cc1NC(=O)Cc1ccc(Cl)cc1	0	0	0	0	81	0	0
Cc1noc(-c2ccccc2)c1NC(=O)Nc1ccccc1	0	0	0	0	0	0	-
CC(C)OC(=O)/C(C#N)=C/c1cn(C)c2ccccc12	0	0	0	0	52.2	0	49.4
NNC(=O)Nc1cccc(C(F)(F)F)c1	0	0	0	0	0	-	-
COC(CNC(=O)CCCn1nnnc1CN1CCOCC1)c1cccs1 (stereo not given)	0	-	0	0	0	-	-
Cc1ccccc1S(=O)(=O)N(C)C[C@@H]1OCc2cn(nn2)CCCC(=O)N([C@H](C)CO)C[C@H]1C	0	-	0	0	0	-	-
O=Cc1cn(CC(=O)Nc2ccc3c(c2)OCO3)c2ccccc12	0	0	0	0	0	0	-
COCc1cc(C)nc(NC2CC(C)(C)NC(C)(C)C2)c1C#N	0	0	0	0	0	0	-
Cc1ccc(S(=O)(=O)NCc2cn3ccccc3n2)c(C)c1	0	0	0	0	0	0	-
Cc1cccc(OC(=O)Nc2ccc(C(=O)O)c(O)c2)c1	0	-	0	0	0	-	-
CCOC(=O)CCc1nc2ccccc2[nH]1	0	0	0	0	0	0	-
COc1ccccc1NC(=O)c1ccccc1NC(=O)c1cccs1	0	0	0	0	0	0	-
COc1ccccc1NS(=O)(=O)c1cc(NC(=O)c2ccccc2C)ccc1N1CCOCC1	0	-	0	0	53	-	0
Cc1ccc(C(C2=C(O)CC(C)(C)CC2=O)C2C(=O)CC(C)(C)CC2=O)s1 (stereo not given)	0	0	0	0	0	0	-
COc1cc2[nH]c(=S)nc(NCCc3ccc(C)cc3)c2cc1OC	0	-	0	0	0	-	-
CC(Cc1ccccc1)=NNS(=O)(=O)c1ccc([N+](=O)[O-])cc1	0	-	0	0	59.5	-	66.0
COc1ccc(C(=O)N/C(=C\c2cn(S(=O)(=O)N(C)C)c3ccccc23)C(=O)N2CCOCC2)cc1	0	0	0	0	82.2	0	70.8
CCn1cc(C(=O)NCCCN(C)c2ccccc2)c(=O)c2cc(S(=O)(=O)N(C)C)ccc21	0	0	0	0	0	0	-
Cc1ccc(S(=O)(=O)c2nnn3c2nc(NCCCN2CCCC2=O)c2ccccc23)cc1C	0	0	0	0	70.9	0	69.1
CCCCn1c(N)c(N(CC(C)C)C(=O)c2ccc(N3C(=O)CCC3=O)cc2)c(=O)[nH]c1=O	0	0	0	0	0	0	-
